# Screening results (PubChem BioAssay)
# Most compounds without a hit are left out; they make up all but 19% or so of the library.
# IL-1B inflam inh = qHTS for Inhibitors of Inflammasome Signaling: IL-1-beta AlphaLISA Primary Screen; THP-1 LPS/ATP IL-1B secretion, AlphaLISA, 16 h; hits give low values; activity change, % at 57.5 µM; 360,000 compounds, 4.7% hits; AID 743279, 2014; in the data active = activity change below about -50%; inconclusive = mostly about -30% to -49%
#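 Secreted IL-1B measured by AlphaLISA bead assay after 16 h compound exposure of THP-1 cells; compounds (final up to 57.5 uM) added 1 h before LPS (250 ng/mL) and ATP (1.25 mM) stimulation; lower signal means less secretion.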
# DT40 TDP1 no CPT = qHTS for Inhibitors of human tyrosyl-DNA phosphodiesterase 1 (TDP1): qHTS in cells in absence of CPT | DT40 Tdp1-/- hTDP1 cells, no CPT, ATP luminescence, 48 h | Potency, µM (doses to about 46.2 µM), for inactives: at the highest dose activity change, negative = growth inhibition, hits mostly inhibitors | 420,000 compounds, 15% hits | AID 686978, 2013; also: potency is read from the fitted curve at half-maximal effect; nearly all actives have a fitted effect of over 55% in size
#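 Camptothecin absent (DMSO only). Human TDP1-complemented DT40 knockout cells, 400 cells/well, 37 °C for minimum 48 hr; ATP measured via CellTiter-Glo, 30 min dark incubation, luminescence.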
# HT1080NT lethal = qHTS for induction of synthetic lethality in tumor cells producing 2HG: qHTS for the HT-1080-NT fibrosarcoma cell line | 360,000 compounds, 1.6% hits | Potency, µM (highest dose often 46.1 µM), for the others: at the highest dose activity, negative = less viability, actives largely listed as cytotoxic | HT-1080-NT fibrosarcoma viability, CellTiter-Glo ATP luminescence, 48 h;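 also: NT is the 2HG producing partner of a matched IDH1 knockdown line; potency is read from the fitted curve at half-maximal effect; 0% = DMSO-treated cells and -100% = media-only wells without cells; nearly all actives have a fitted effect of over 55% in size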
#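 Viability by CellTiter-Glo luminescence after 48 h compound exposure at 37C of HT-1080-NT cells (750/well, RPMI, 5% FBS). % activity scaled between DMSO wells and medium-only wells, then curve-fitted and categorized by curve class.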
# ELG1 repair inh = qHTS screen for small molecules that inhibit ELG1-dependent DNA repair in human embryonic kidney (HEK293T) cells expressing luciferase-tagged ELG1. 330,000 compounds, 2.3% hits. Potency, µM (titrated, usually from 46.1 µM), for the others: at the highest dose activity change, negative = inhibition, usual class: inhibitors. HEK293T ELG1-luciferase reporter, luminescence, 16 h; DNA damage induced by 5-fluorouridine; also: potency is read from the fitted curve at half-maximal effect; nearly all actives have a fitted effect of over 55% in size
#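 Step one: seed 2,000 cells per well. Step two: pin-transfer compound or DMSO alongside 5-fluorouridine. Step three: incubate 16 hr, 37 °C, 5% CO2. Step four: add ONE-Glo, wait 30 min, read luminescence.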
# HT1080 IDH1KD tx = qHTS for induction of synthetic lethality in tumor cells producing 2HG: qHTS for the HT-1080-IDH1KD cell line. 360,000 compounds, 2% hits. Potency, µM (doses to about 46.1 µM), inactives show at the top dose activity, negative = toxicity, actives largely listed as cytotoxic. HT-1080 IDH1 knockdown viability, ATP luminescence, 48 h;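 also: potency is read from the fitted curve at half-maximal effect; 0% = DMSO wells and -100% = cell-free medium wells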
#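 HT-1080-IDH1KD cells (IDH1 knocked down), 750/well in RPMI with 5% FBS, treated with compound 48 h at 37 degrees C. Viability by CellTiter-Glo luminescence, normalised to DMSO and no-cell wells; concentration-response curves classed.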
# DT40 TDP1 CPT = qHTS for Inhibitors of human tyrosyl-DNA phosphodiesterase 1 (TDP1): qHTS in cells in presence of CPT | chicken DT40 Tdp1-/-;hTDP1 cells + 20 nM CPT, ATP luminescence, 48 h | Potency, µM (doses to about 46.2 µM), inactives show at the top dose activity change, negative = growth inhibition, actives largely listed as inhibitors | 420,000 compounds, 12% hits | AID 686979, 2013; also: potency is read from the fitted curve at half-maximal effect; nearly all actives have a fitted effect of over 55% in size
#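 Chicken DT40 Tdp1-/- cells complemented with human TDP1, 400 cells/well, exposed to compounds plus 20 nM camptothecin for at least 48 h at 37 C; viability read as ATP content by CellTiter-Glo luminescence.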
# An asterisk follows results filed as active; ? = inconclusive; nt = not tested or not shown. Unless noted, calls follow the shape of the dose curve; as a rule, active = well fitted curve in the direction sought with a large enough effect; inconclusive = small, poorly fitted or top-dose-only effect, or another doubt; inactive = no such curve, though single readings can be large; an effect the other way counts as inactive or inconclusive. Unless noted, % is scaled to controls: 0 for no effect and ±100 for the full control effect.
SMILES,IL-1B inflam inh,DT40 TDP1 no CPT,HT1080NT lethal,ELG1 repair inh,HT1080 IDH1KD tx,DT40 TDP1 CPT
COc1ccccc1CCNC(=O)C(=O)NCC(c1ccco1)S(=O)(=O)c1ccc(F)cc1 (centres undefined),nt,?,nt,nt,nt,16.4µM*
Cc1ccc(S(=O)(=O)N2CCCCC2)cc1NC(=O)Cn1cnnn1,-10.0,0.0%,0.0%,0.0%,-2.9%,-2.5%
COC(=O)c1c(NC(=O)CSc2ccccc2N)sc(C)c1C,-61.8*,?,-7.2%,-15.9%,-2.5%,?
CC1CCCN(C2=C(NS(=O)(=O)c3ccc(Br)cc3)C(=O)c3ccccc3C2=O)C1 (centres undefined),-9.4,11.6µM*,-3.5%,?,-0.3%,?
O=C1CCC(C(=O)Nc2ccccc2N2CCCC2)=NN1,1.8,-21.4%,5.9%,26.4%,10.8%,-4.8%
COc1cccc(/C=C2\Oc3cc(OC(=O)N4CCOCC4)ccc3C2=O)c1,-3.1,?,28.8%,0.0%,2.5%,?
O=C1CCN(CCc2ccccc2)CCN1CCSc1ccccc1,-10.4,?,1.3%,?,-7.5%,?
CC(C)N(CCCNC(=O)Cn1c(=O)c2cccn2c2ccccc21)Cc1ccccc1,-0.5,-15.5%,2.9%,5.0%,6.8%,18.4µM*
COc1cc(-c2nnc(SCC(=O)c3ccc(C)cc3)o2)cc(OC)c1OC,-3.4,23.1µM*,-9.4%,?,?,?
CC1CN(C(=O)c2cc(S(=O)(=O)N3CCCC3)c(Cl)cc2Cl)CC(C)O1 (centres undefined),0.0,18.4µM*,-1.0%,-1.1%,-5.8%,13µM*
COc1ccc2cc3cc(C(=O)NCCCN4CCOCC4)oc3nc2c1,-8.8,?,6.4%,1.6%,8.4%,-25.9%
CN[C@H](CC(C)C)C(=O)N[C@H]1C(=O)N[C@@H](CC(N)=O)C(=O)N[C@H]2C(=O)N[C@H]3C(=O)N[C@H](C(=O)N[C@@H](C(=O)O)c4cc(O)cc(O)c4-c4cc3ccc4O)[C@H](O)c3ccc(c(Cl)c3)Oc3cc2cc(c3O[C@@H]2O[C@H](CO)[C@@H](O)[C@H](O)[C@H]2O[C@H]2C[C@](C)(N)C(O)[C@H](C)O2)Oc2ccc(cc2Cl)[C@H]1O (some centres undefined),nt,-22.7%,nt,nt,nt,-6.1%
COC(=O)c1sc(NC(=O)C2c3ccccc3Oc3ccccc32)c(C(=O)OC)c1C,0.0,?,-0.3%,-22.9%,-16.8%,?
Cc1nc(Oc2ccccc2)c2ccccc2n1,?,?,?,-13.6%,-20.3%,-22.9%
CCN(Cc1ccccc1)C(=O)C1CCC(CNS(=O)(=O)c2ccc3c(c2)CCCC(=O)N3)CC1 (centres undefined),nt,16.4µM*,nt,nt,nt,?
C/C=C/c1ccc(OC)c(OC(C)=O)c1,12.2,0.5%,5.6%,17.2%,1.3%,2.1%
CN(CC(=O)Nc1ccccc1C(F)(F)F)C(=O)CCc1nc2sc3c(c2c(=O)[nH]1)CCCC3,17.1,?,-0.7%,?,-0.1%,?
CCc1noc(C)c1C(=O)OCC(=O)Nc1cccc(C)c1,0.9,-2.4%,6.1%,8.5%,0.8%,?
O=C(/C=C/c1ccccc1)OCCCCN=C1NS(=O)(=O)c2ccccc21,91.1,25.9µM*,-6.6%,?,-7.7%,9.2µM*
O=C(CN1C(=O)COc2ccc(S(=O)(=O)N3CCCCCC3)cc21)Nc1cccc(Cl)c1,nt,20.6µM*,nt,nt,nt,?
CCOc1ccc(CN2C(=O)c3ccccc3Sc3ccc(C(=O)NCc4ccc(C)cc4)cc32)cc1,nt,-20.6%,nt,nt,nt,7.8%
O=C(NCC12CC3CC(CC(C3)C1)C2)c1cc2nc(-c3ccc(F)cc3)cc(C(F)(F)F)n2n1,nt,-11.9%,nt,nt,nt,4.0%
O=C(C=Cc1ccccn1)c1ccccc1,-97.6*,2.91µM*,?,nt,10.3µM*,3.26µM*
O=C1Cc2cc(S(=O)(=O)Nc3cccc(C(F)(F)F)c3)cc3c2N1CCC3,nt,-14.3%,nt,nt,nt,?
CCn1c(SCC(=O)Nc2ccccc2OC)nc2ccccc2c1=O,-71.7*,?,1.0%,?,-8.5%,?
SMILES,IL-1B inflam inh,DT40 TDP1 no CPT,HT1080NT lethal,ELG1 repair inh,HT1080 IDH1KD tx,DT40 TDP1 CPT
CCNC(=O)COC(=O)CCC(=O)c1ccc(F)cc1,17.5,10.1%,1.6%,-11.8%,3.0%,-6.9%
CCOC(=O)c1sc(NC(=S)NC(=O)c2ccccc2Cl)c(C(=O)OCC)c1C,0.5,25.9µM*,4.0%,0.2%,2.6%,?
COc1cc(CN2CCN(Cc3ccccc3C(F)(F)F)CC2)cc(OC)c1OC,-21.8,25.9µM*,7.0%,?,-7.2%,?
CN(C)C(CNC(=O)c1ccc(Cl)c(S(=O)(=O)N2CCCCCC2)c1)c1ccccc1 (centres undefined),-59.4*,?,-14.4%,?,-13.2%,?
CCOc1ccc(S(=O)(=O)NCCC(=O)NCC(c2ccc(F)cc2)N2CCOCC2)cc1 (centres undefined),4.5,-16.6%,8.5%,?,8.9%,-3.4%
CSc1ccc(S(=O)(=O)NC2CC3CCC2C3)cc1 (centres undefined),0.0,-61.9%,0.6%,1.7%,2.4%,-0.3%
COc1ccc(OC)c(/C=N/NC(=O)c2cccc3ccccc23)c1,42.4,?,-14.6%,nt,-10.9%,7.0%
CCn1ncc(CN2CCCC(C(=O)c3cccc(OC(C)C)c3)C2)c1C (centres undefined),38.3,?,7.6%,9.6%,1.9%,?
Cc1ccc(C)c(S(=O)(=O)NCC(c2ccco2)S(=O)(=O)c2ccc(F)cc2)c1 (centres undefined),nt,1.16µM*,nt,nt,nt,1.3µM*
COc1ccccc1NC(=O)/C(=C/c1cccc([N+](=O)[O-])c1)c1ccccc1,-2.5,9.2µM*,-0.1%,?,10.3%,13µM*
COc1ccc(CC(=O)N/N=C/c2cccn2-c2ccc([N+](=O)[O-])cc2)cc1OC,-12.9,14.6µM*,-0.1%,?,3.8%,16.4µM*
CC(=O)Nc1ccc(N=C(C2=C(O)c3ccccc3C2=O)c2ccccc2)cc1,-11.5,?,-25.4%,-11.3%,?,3.26µM*
CSCCC(NC(=O)c1cccc(C)c1)C(=O)NNC(=O)c1cccs1 (centres undefined),-0.1,-19.3%,0.4%,19.6%,-3.6%,-3.4%
